Data published in PubChem BioAssay (NCI).
Compounds without any hit were thinned out: in the full panel of roughly 83,000, 20% have a hit.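 Note: values are percent growth. 100 is the growth of untreated cells, values between 100 and 0 indicate rising inhibition; between -100 and 0 indicates cell death.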 Active and inactive are the calls of the source. How the source made its calls: active means growth percent below 10; inactive means the rest.

system: EKVX NSCLC; assay: NCI-60 one-dose screen, 48 h (100 = growth as untreated, 0 = no growth, -100 = all killed); conditions: 10 µM unless noted

Row | SMILES | growth
1 | Fc1ccc(-c2cc3nc(C(Cl)Cl)nc(-c4ccccc4)n3n2)cc1 | 1.49% (active)
2 | O=C(c1ccc(Cl)cc1)C1[C@H](c2ccc(Cl)cc2)[C@@H](c2ccccc2)NC12C(=O)Nc1ccc(Br)cc12 (stereo partly drawn) | 43.6% (inactive)
3 | COc1ccccc1C(=O)CSc1nc(Nc2ccc(S(N)(=O)=O)cc2)c2ccccc2n1 | 92.6% (inactive)
4 | CC(C)(C)Nc1nc2c(OCCc3ccccc3)cccn2c1-c1ccccc1Cl | 6.5% (active)
5 | CNC(=O)c1cc(-c2ccc(NC(=O)Nc3ccc(N4CCOCC4)c(C(F)(F)F)c3)cc2)nc2cccnc12 | 76.6% (inactive)
6 | CS(=O)(=O)c1ccc(-n2cc(/C=C/C(=O)c3ccc(NC(=O)CO[N+](=O)[O-])cc3)c(-c3ccc(Cl)cc3)n2)cc1 | 90.5% (inactive)
7 | Cc1[nH]nc2ncc(C#Cc3cncc(C(=O)Nc4ccc(CN5CCN(C)CC5)c(C(F)(F)F)c4)c3)cc12 | 54.9% (inactive)
8 | CCN1C(=S)N(CC)C2C1N=C(SC)N2/N=C/C=C/c1ccccc1[N+](=O)[O-] (stereo not drawn) | 93.6% (inactive)
9 | C/C(=C(/c1ccc(Cl)cc1)c1ccc(OCCN)cc1)c1ccc(C)cc1 | 98.8% (inactive)
10 | O=[N+]([O-])c1ccc(O)c2ncccc12 | 26.2% (inactive)
11 | Cc1cc(=O)oc2cc(OCCCOc3ccc(/C=C/C(=O)Nc4ccc(Cl)cc4)cc3)ccc12 | 98.5% (inactive)
12 | Cc1ccc(-c2nc(C(Cl)Cl)nc3cc(-c4ccccc4)nn23)cc1 | -0.218% (active)
13 | Nc1cc(-c2c[nH]c3ccc(F)cc23)nc2cc(-c3c[nH]c4ccc(F)cc34)nn12 | 78.2% (inactive)
